Experimental data: ChEMBL document CHEMBL1961873, “Compounds: GSK PKIS; Assays: Nanosyn kinase panel” (2012)
Values joined by “and” are separate entries in the source; they are usually repeats but may differ in a detail not shown here. Equal entries are not always repeated.

Experiments:
[1] = molecular target: Ribosomal protein S6 kinase alpha-6 (Homo sapiens) (UniProt Q9UK32); conditions: at 1 µM;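 also: each value is a mean inhibition of RSK4 from a GSK PKIS panel screen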
[2] = molecular target: T1, Serine/threonine-protein kinase Sgk1 (Homo sapiens) (UniProt O00141); conditions: at 0.1 µM
T1 sequence (whole entry): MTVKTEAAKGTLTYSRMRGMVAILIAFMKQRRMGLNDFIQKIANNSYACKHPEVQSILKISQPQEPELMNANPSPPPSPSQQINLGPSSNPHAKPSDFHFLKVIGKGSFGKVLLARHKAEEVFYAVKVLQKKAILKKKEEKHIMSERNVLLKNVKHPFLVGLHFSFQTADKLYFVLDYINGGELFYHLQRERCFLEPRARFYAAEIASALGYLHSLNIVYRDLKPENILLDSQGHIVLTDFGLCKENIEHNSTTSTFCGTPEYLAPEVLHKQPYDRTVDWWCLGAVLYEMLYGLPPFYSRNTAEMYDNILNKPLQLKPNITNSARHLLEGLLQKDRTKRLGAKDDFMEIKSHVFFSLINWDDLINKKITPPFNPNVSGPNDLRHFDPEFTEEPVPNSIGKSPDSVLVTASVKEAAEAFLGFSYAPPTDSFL

[3] = molecular target: T1, Serine/threonine-protein kinase Sgk1 (Homo sapiens); conditions: at 1 µM
[4] = molecular target: T2, Serine/threonine-protein kinase Sgk2 (Homo sapiens) (UniProt Q9HBY8); conditions: at 0.1 µM
T2 sequence (whole entry): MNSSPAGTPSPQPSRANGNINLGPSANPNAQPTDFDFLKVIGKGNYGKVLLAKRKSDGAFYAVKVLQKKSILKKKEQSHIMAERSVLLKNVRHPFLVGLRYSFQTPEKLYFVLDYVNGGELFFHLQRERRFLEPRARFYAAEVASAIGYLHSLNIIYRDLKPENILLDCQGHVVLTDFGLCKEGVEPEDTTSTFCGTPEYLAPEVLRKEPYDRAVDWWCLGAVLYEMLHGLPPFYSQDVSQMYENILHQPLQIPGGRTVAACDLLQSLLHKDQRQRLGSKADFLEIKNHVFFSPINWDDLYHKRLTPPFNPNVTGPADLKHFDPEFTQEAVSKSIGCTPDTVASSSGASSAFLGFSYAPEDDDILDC

[5] = molecular target: T2, Serine/threonine-protein kinase Sgk2 (Homo sapiens); conditions: at 1 µM
[6] = molecular target: T3, Serine/threonine-protein kinase Sgk3 (Homo sapiens) (UniProt Q96BR1); conditions: at 0.1 µM
T3 sequence (whole entry): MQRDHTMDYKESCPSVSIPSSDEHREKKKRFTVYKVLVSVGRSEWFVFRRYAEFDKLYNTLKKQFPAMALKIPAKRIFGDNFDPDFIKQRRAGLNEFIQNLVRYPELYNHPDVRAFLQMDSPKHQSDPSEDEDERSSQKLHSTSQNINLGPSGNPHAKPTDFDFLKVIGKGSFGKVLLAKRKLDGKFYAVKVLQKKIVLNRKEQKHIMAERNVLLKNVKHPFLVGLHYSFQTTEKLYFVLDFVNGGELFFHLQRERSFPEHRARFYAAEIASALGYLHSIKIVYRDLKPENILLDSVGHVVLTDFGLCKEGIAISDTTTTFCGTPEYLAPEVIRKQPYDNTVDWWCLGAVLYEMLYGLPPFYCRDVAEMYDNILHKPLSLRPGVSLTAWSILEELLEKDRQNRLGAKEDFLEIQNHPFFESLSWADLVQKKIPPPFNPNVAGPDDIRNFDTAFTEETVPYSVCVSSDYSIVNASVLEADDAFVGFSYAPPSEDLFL

[7] = molecular target: T3, Serine/threonine-protein kinase Sgk3 (Homo sapiens); conditions: at 1 µM
[8] = molecular target: 5'-AMP-activated protein kinase catalytic subunit alpha-1 (Homo sapiens) (UniProt Q13131); conditions: at 0.1 µM
[9] = molecular target: 5'-AMP-activated protein kinase catalytic subunit alpha-1 (Homo sapiens) (UniProt Q13131); conditions: at 1 µM
[10] = molecular target: 5'-AMP-activated protein kinase catalytic subunit alpha-2 (Homo sapiens) (UniProt P54646); conditions: at 0.1 µM
[11] = molecular target: 5'-AMP-activated protein kinase catalytic subunit alpha-2 (Homo sapiens) (UniProt P54646); conditions: at 1 µM
[12] = molecular target: T4, NUAK family SNF1-like kinase 1 (Homo sapiens) (UniProt O60285); conditions: at 0.1 µM
T4 sequence (whole entry): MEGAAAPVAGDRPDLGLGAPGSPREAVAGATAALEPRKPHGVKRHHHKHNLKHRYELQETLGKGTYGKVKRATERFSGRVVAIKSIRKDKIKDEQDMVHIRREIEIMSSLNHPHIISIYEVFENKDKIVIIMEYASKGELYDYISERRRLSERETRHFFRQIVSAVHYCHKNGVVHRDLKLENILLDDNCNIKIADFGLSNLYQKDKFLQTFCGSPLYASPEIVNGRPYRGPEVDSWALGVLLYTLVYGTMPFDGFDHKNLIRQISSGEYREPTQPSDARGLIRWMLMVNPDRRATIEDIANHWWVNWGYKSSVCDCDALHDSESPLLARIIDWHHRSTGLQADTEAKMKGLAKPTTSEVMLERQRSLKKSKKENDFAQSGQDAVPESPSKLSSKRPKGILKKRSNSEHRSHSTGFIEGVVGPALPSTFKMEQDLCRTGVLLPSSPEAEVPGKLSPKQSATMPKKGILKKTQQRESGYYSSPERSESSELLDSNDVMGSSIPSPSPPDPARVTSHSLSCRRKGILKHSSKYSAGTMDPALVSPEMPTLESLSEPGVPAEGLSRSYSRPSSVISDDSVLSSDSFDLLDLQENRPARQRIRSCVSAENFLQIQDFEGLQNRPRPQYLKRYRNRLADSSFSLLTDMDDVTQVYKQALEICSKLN

[13] = molecular target: T4, NUAK family SNF1-like kinase 1 (Homo sapiens); conditions: at 1 µM
[14] = molecular target: T5, Serine/threonine-protein kinase BRSK1 (Homo sapiens) (UniProt Q8TDC3); conditions: at 0.1 µM
T5 sequence (whole entry): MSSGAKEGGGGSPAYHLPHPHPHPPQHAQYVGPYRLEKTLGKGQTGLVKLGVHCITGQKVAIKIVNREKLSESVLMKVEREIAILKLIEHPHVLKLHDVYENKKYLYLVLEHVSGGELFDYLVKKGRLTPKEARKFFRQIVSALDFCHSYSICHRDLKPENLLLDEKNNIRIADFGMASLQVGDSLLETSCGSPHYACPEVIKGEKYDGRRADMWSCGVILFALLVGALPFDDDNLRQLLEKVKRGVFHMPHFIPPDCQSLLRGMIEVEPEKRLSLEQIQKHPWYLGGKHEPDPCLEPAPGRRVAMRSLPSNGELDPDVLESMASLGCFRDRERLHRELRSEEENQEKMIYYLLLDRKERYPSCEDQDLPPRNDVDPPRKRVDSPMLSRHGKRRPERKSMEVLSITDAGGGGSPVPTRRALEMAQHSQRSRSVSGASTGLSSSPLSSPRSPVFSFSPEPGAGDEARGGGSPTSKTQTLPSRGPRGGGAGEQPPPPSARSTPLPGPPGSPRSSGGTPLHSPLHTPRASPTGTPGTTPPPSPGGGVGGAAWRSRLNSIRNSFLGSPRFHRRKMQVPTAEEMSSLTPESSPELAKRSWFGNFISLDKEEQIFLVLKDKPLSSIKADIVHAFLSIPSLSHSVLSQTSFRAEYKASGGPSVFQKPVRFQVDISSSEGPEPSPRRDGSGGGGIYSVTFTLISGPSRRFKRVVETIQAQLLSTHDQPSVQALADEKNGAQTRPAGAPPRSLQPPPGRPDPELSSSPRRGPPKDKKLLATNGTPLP

[15] = molecular target: T5, Serine/threonine-protein kinase BRSK1 (Homo sapiens); conditions: at 1 µM
[16] = molecular target: T6, Serine/threonine-protein kinase BRSK2 (Homo sapiens) (UniProt Q8IWQ3); conditions: at 0.1 µM
T6 sequence (whole entry): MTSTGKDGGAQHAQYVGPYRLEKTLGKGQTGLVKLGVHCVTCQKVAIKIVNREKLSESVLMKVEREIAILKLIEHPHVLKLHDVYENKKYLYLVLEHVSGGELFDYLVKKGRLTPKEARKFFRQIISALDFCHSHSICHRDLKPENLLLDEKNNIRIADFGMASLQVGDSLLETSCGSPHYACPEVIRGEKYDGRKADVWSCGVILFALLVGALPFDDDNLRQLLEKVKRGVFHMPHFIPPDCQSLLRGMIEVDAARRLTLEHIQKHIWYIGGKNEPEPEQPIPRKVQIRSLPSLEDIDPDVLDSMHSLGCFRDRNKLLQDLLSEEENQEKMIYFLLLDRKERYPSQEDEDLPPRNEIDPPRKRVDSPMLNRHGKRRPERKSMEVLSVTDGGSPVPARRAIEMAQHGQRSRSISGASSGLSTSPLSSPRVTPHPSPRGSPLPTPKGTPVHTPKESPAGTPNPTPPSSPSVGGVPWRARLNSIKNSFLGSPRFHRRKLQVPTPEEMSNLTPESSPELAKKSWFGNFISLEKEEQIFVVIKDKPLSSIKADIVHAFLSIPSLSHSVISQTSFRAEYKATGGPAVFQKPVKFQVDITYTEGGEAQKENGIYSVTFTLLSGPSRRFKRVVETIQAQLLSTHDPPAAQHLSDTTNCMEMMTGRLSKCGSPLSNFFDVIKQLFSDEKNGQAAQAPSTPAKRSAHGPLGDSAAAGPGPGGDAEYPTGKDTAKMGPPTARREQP

[17] = molecular target: T6, Serine/threonine-protein kinase BRSK2 (Homo sapiens); conditions: at 1 µM
[18] = molecular target: Calcium/calmodulin-dependent protein kinase type 1D (Homo sapiens) (UniProt Q8IU85); conditions: at 0.1 µM
[19] = molecular target: Calcium/calmodulin-dependent protein kinase type 1D (Homo sapiens) (UniProt Q8IU85); conditions: at 1 µM
[20] = molecular target: Calcium/calmodulin-dependent protein kinase type II subunit alpha (Homo sapiens) (UniProt Q9UQM7); conditions: at 0.1 µM;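 also: reported values are averages (mean inhibition of CAMK2A)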
Chain of Calcium/calmodulin-dependent protein kinase type II subunit alpha (Homo sapiens) (Q9UQM7 whole entry): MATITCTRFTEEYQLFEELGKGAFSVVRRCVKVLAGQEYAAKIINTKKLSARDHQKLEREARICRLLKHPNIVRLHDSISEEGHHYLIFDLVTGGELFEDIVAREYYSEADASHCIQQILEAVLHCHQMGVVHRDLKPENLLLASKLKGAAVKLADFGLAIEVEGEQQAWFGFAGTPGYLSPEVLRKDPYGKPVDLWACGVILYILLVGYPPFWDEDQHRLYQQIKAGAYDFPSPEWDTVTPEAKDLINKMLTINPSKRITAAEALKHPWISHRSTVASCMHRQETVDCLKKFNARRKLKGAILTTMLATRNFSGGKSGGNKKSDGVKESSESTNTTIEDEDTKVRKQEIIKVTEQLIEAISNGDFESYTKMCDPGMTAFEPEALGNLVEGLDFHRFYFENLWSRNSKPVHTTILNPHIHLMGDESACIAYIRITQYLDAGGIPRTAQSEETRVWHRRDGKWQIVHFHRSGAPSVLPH

Chain of 5'-AMP-activated protein kinase catalytic subunit alpha-2 (Homo sapiens) (P54646 whole entry, looked up): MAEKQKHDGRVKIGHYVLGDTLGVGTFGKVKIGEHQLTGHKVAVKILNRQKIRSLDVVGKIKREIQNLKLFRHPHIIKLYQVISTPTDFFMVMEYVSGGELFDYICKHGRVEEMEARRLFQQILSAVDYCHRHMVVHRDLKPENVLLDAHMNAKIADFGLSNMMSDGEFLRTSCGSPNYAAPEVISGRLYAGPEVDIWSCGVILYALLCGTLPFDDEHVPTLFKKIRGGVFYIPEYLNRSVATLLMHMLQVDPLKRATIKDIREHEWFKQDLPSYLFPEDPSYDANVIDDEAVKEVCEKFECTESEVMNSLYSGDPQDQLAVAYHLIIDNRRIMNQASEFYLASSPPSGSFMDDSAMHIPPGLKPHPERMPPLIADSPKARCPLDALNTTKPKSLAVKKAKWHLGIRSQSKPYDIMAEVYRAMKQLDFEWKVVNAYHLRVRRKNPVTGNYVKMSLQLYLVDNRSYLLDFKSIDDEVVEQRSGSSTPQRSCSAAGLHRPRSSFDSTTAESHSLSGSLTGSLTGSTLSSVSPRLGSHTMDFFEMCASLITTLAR
Chain of 5'-AMP-activated protein kinase catalytic subunit alpha-1 (Homo sapiens) (Q13131 whole entry, looked up): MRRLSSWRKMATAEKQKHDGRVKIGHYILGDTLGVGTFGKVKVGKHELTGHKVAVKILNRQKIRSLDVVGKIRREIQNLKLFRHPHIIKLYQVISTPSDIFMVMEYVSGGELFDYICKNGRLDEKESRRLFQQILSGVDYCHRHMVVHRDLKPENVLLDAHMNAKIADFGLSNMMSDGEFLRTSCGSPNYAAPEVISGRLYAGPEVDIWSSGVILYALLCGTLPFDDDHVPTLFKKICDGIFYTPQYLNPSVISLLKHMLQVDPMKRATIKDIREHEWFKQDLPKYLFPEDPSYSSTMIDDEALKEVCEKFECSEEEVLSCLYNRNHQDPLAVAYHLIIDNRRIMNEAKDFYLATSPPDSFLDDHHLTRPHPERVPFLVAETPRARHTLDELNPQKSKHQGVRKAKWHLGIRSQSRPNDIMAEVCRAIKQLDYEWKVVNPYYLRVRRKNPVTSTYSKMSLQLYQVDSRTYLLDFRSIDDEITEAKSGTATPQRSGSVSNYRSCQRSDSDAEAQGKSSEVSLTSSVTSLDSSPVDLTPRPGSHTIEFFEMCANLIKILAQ
Chain of Calcium/calmodulin-dependent protein kinase type 1D (Homo sapiens) (Q8IU85 whole entry, looked up): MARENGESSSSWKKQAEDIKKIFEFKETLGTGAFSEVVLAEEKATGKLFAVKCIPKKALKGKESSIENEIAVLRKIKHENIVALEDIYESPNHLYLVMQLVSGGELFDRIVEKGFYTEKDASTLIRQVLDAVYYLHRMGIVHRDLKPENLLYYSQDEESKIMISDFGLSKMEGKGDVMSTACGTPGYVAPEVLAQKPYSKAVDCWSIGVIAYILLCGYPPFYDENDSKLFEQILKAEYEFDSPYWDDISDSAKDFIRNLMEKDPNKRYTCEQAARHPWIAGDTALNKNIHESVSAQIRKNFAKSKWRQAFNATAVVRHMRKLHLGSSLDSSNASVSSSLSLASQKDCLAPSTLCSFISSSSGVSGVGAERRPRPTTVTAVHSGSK
Chain of Ribosomal protein S6 kinase alpha-6 (Homo sapiens) (Q9UK32 whole entry): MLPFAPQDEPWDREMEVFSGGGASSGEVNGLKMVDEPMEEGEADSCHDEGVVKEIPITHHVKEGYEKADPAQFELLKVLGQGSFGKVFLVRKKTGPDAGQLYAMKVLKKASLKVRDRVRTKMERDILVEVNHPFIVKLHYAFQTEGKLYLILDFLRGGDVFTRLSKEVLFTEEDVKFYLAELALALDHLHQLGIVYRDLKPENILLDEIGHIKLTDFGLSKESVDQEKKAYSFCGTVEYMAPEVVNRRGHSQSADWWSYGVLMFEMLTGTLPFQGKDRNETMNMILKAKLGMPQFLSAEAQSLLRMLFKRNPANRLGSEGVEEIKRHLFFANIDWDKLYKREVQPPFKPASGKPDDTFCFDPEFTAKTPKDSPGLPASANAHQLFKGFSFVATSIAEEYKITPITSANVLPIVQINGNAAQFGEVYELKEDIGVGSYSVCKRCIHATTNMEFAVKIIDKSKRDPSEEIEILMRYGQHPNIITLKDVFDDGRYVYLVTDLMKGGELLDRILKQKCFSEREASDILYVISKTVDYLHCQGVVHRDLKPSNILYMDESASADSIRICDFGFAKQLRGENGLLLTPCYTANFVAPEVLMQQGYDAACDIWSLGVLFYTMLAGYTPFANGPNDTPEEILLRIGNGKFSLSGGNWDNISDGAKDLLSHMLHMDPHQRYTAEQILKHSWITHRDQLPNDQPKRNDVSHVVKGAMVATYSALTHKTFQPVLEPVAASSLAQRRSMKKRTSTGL

SMILES | inhibition [1] | inhibition [2] | inhibition [3] | inhibition [4] | inhibition [5] | inhibition [6] | inhibition [7] | inhibition [8] | inhibition [9] | inhibition [10] | inhibition [11] | inhibition [12] | inhibition [13] | inhibition [14] | inhibition [15] | inhibition [16] | inhibition [17] | inhibition [18] | inhibition [19] | inhibition [20]
COc1cc2c(cc1Nc1nc(Nc3cccc(F)c3C(N)=O)c3cc[nH]c3n1)N(C(=O)CN1CCN(C(C)C)CC1)CC2 | 11.7% | -0.48% | 1.29% | 1.96% | 0.58% | 0.73% | 0.46% | 1.45% | 3.93% | 5.43% | 3.18% | 1.37% | 5.31% | 2.82% | -1.3% | -0.84% | -0.2% | 1.29% | 7.02% | 2.3%
CS(=O)(=O)CCNCc1ccc(-c2ccc3ncnc(Nc4ccc(OCc5cccc(C(F)(F)F)c5)cc4)c3c2)o1 | 1.68% | 2.43% | 1.63% | 4.41% | 2.6% | 3.89% | 2.45% | 1.06% | 5.76% | 6.24% | 3.3% | 0.13% | 6.75% | 4% | 4.04% | 4.95% | 9.19% | -0.93% | 0.88% | 1.38%
CN1CCN(Cc2ccc(-c3cc4ncnc(Nc5ccc(OCc6cccc(F)c6)c(Cl)c5)c4s3)o2)CC1 | 2.87% and 4.99% | 2.87% and 4.63% | 3.57% and 7.64% | 1.23% and 4.49% | 1.46% and 3.55% | 1.48% and 4.43% | 2.48% and 5.69% | 2.4% and 5.32% | 3% and 5.69% | 3.72% and 4.13% | 4.56% and 5.82% | 0.69% and 0.76% | 4.56% and 2.98% | 0.8% and -0.05% | 2.8% and -0.24% | 2.16% and 1.05% | 4.75% and 4.26% | 0.32% and 0.88% | 2.5% and 0.41% | 0.12% and 4.61%
CNC(=O)c1sc(-n2cnc3cc(OC)c(OC)cc32)cc1OCc1ccccc1C(F)(F)F | 1.47% | 2.16% | 1.23% | 0.8% | 2.63% | 3.8% | 1.89% | 3.22% | 4.14% | 0.14% | -1.59% | 0.7% | 6.22% | 0.35% | 4.45% | 4.29% | 4.88% | 0.71% | -0.22% | 2.98%
CCn1c(-c2nonc2N)nc2cncc(C(=O)NCCNC)c21 | 37.3% | 3.75% | 18.1% | 2.29% | 17.7% | 21.3% | 66.2% | 3.01% | 8.23% | 2.58% | 4.46% | -0.78% | 2.03% | 0.66% | 6.23% | 2.51% | 9.29% | -0.23% | 0.83% | 2.44%
Cc1cc(O)cc(C)c1/C=C/c1cncc(C(=O)OC(C)(C)C)c1 | 1.11% | 1.6% | 2.22% | 3.61% | 4.38% | 3.8% | 0.63% | 2.74% | 3.91% | 2.92% | 4.01% | 1.92% | 4.1% | 0.6% | 5.15% | 2.26% | 3.54% | -0.01% | 1.19% | 1.37%
c1cnn2ncc(-c3ccnc(NCCCN4CCOCC4)n3)c2c1 | 0.49% | 1.8% | 3.79% | 0.34% | 5.05% | 5.66% | 8.34% | 2.28% | 2.5% | 3.24% | 2.36% | -0.66% | 0.6% | 0.82% | 1.97% | 1.69% | 1.28% | -0.6% | -0.17% | 2.86%
